Among all 350,000 compounds or so, about 31,000 (8.9%) were called active. Another 15% or so got no clear call; they are omitted. The entries come from a sample that favours actives as a whole. Values without a mark were called inactive. Calls come from the whole dose curve; as a rule, active = well fitted inhibition curve with a large enough effect; inconclusive = small, poorly fitted or top-dose-only effect; inactive = no such curve, though single readings can be large or run the other way.

For 19 compounds, Potency and activity, negative = inhibition results are on record in PubChem BioAssay AID504332 (National Center for Advancing Translational Sciences (NCATS), 2011).
% is set by controls: 0 for no effect and ±100 for the full control effect; potency is the fitted concentration of half-maximal effect.

The target of this assay is Histone-lysine N-methyltransferase EHMT2 (Homo sapiens) (UniProt Q96KQ7). The assay can be described thus: qHTS Assay for Inhibitors of Histone Lysine Methyltransferase G9a. Note: nearly all actives have a fitted effect of over 75% in size. The following applies: G9a H3K9 monomethylation, AlphaScreen, 2 h; series mostly up to 59 µM. The essentials: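 Step 1: enzyme (final 20 nM) with compound, 15 min RT. Step 2: substrate peptide 500 nM and SAM 20 uM, 2 h RT. Step 3: anti-H3K9me1 antibody and AlphaScreen beads, 10 min, then plate read.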
Histone-lysine N-methyltransferase EHMT2 (Homo sapiens), sequence (Q96KQ7 913-1193 limits assumed): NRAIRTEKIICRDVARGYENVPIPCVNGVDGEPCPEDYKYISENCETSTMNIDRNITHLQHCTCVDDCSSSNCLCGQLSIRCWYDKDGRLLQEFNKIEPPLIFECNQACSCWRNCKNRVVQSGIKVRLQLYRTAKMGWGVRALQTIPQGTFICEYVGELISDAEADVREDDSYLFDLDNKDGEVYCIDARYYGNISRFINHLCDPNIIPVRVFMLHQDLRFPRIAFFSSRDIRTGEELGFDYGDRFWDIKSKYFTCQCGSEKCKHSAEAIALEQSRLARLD
Background: qHTS replaces the single test concentration by a dilution series.
Take `CCOc1ccc(CCNC(=O)Cn2nc(CC)n3c(cc4sc(CC)cc43)c2=O)cc1OCC`: the Potency result was “inactive”. Take `O=C(Nc1cccc([N+](=O)[O-])c1)N1CCc2ccccc2C1`: the Potency result is “inactive”. `O=C(c1ccncc1)N1CCN(c2ccc3ccccc3n2)CC1`: the activity, negative = inhibition was 25% [at 12.7 µM]. `OCC[C@H]1C[C@@H](O)[C@H](O)[C@@]2(OCCc3ccccc32)O1`: the activity, negative = inhibition was -2.06% [at 2.33 µM].

In the case of `COc1ccc(NC(=O)CSc2nnc(Cc3ccccc3)c(=O)n2N)cc1`, the activity, negative = inhibition is -45.5% [at 102 µM]. Consider `CCC(=O)N1CCc2cc(S(=O)(=O)NCCC(=O)Nc3cccc(C)c3C)ccc21`, for which the Potency entry is “inactive”. On the same count and under the same terms, next, `CCC(=O)Nc1nnc(S(=O)(=O)N(CC(C)C)c2ccccc2)s1`: “inactive”.

As to `COc1ccc(NC(=O)c2sc(N)nc2-c2ccccc2)cc1`, the Potency entry is “inactive”. On the same count and under the same terms, with `Cc1nonc1C1CCCN1C(=O)c1cc(COc2cccc(C(F)(F)F)c2)on1` (centres undefined) the entry was “inactive”; with `COc1cc(NC(=O)c2ccc(-c3csc(C)n3)cc2)c(OC)cc1Cl`, “inactive”; with `CC1CCCN(c2nc3c(S(=O)(=O)c4ccc(C(C)C)cc4)nnn3c3ccsc23)C1` (centres undefined), “inactive”. With `COc1cc(-c2n[nH]c(=S)n2Cc2ccccc2)cc(OC)c1OC`, the Potency is 3.55 µM (active).

For the compound `O=[N+]([O-])c1ccc(S(=O)(=O)Nc2cccc(-c3ccc(N4CCCC4)nn3)c2)cc1`, the Potency was 10 µM (active). Same read-out and setting: with `CC(=O)NN1C(=O)c2ccccc2NC1c1ccccc1` (centres undefined) the entry was “inactive”; with `COC(=O)c1sc2[nH]c(=S)n(N)c(=O)c2c1C`, 7.94 µM (active).

As to `Cc1ccccc1N1CC(C(=O)Nc2ccc3c(c2)OCO3)CC1=O` (centres undefined), the activity, negative = inhibition is 9.33% [at 102 µM]. Regarding `CCOc1ccc(S(=O)(=O)N2CCCCC2)cc1NC(=O)CN1CCCC1c1cccs1` (centres undefined), the activity, negative = inhibition was 19.5% [at 2.33 µM]. On the same count and under the same terms, next, `CCn1c(COc2cccc(OC)c2)nnc1SCC(=O)N1CCOCC1`: 8.24% [at 102 µM]; `CC(OC(=O)CN1C(=O)COc2ccccc21)C(=O)NCc1ccc(F)cc1` (centres undefined): -0.855% [at 102 µM].
